{"source": "PubChem BioAssay (NCATS)", "key": {"[1]": {"molecular_target": "Cytochrome P450 3A4 (Homo sapiens) (UniProt P08684)", "sequence (P08684 whole entry, looked up)": "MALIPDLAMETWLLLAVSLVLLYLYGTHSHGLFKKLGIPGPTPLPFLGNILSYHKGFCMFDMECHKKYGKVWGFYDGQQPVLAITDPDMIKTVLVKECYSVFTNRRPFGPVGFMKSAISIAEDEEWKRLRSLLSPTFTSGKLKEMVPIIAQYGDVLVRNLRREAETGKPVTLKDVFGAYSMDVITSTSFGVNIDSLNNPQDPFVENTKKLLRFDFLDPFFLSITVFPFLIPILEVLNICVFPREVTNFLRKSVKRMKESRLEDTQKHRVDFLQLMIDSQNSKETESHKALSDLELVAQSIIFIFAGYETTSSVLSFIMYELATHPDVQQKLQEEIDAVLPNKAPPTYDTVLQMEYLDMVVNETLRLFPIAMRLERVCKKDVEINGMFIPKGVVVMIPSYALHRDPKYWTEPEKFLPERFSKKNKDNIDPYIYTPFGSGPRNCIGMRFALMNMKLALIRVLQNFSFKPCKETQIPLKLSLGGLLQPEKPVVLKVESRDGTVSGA", "assay": "qHTS Assay for Inhibitors and Substrates of Cytochrome P450 3A4 (AID 884); also: nearly all actives have a fitted effect of over 50% in size", "outline": "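Luminescent readout of luciferin produced by CYP3A4 (20 nM) dealkylation of Luciferin-PPXE, 25 uM (its KM). NADPH-driven reaction ran 60 min at RT after 10 min compound preincubation; data scaled to 57 uM ketoconazole as 100% inhibition.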"}, "[2]": {"assay": "Confirmation and Secondary Assay for Modulators of Hemoglobin Beta Chain Splicing at IVS2 654 locus (AID 910)", "outline": "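HeLa cells stably expressing EGFP interrupted by β-globin IVS2-654 intron, seeded overnight in Opti-MEM/2% FCS, then treated 2 days at 37 °C. Restored splicing read as total peak GFP intensity per well by laser scanning cytometry (488 nm excitation, 500–520 nm emission); 500 nM antisense PNA as control.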"}, "[3]": {"assay": "Confirmation and Secondary Assay for Modulators of Hemoglobin Beta Chain Splicing at IVS2 705 locus (AID 930)", "outline": "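HeLa IVS2-705 EGFP reporter cells, 500/well, compound 2 d at 37C; correct splicing yields fluorescent EGFP. Control: 500 nM antisense PNA. Read-out: total peak GFP intensity.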"}, "[4]": {"assay": "qHTS Assay for Lipid Storage Modulators (AID 1519; calls by dose curve)", "conditions": "Drosophila S3 cells, BODIPY lipid droplet/cell ratio, laser cytometry, cells loaded with oleic acid", "outline": "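Cells seeded at 5,000 per well were treated with compounds over a concentration series and loaded with oleic acid (400 uM, as added). Lipid droplet fluorescence (488 nm excitation, 500-530 nm channel) was read by laser-scanning cytometry and normalized to 20 uM Triacsin C.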"}, "[5]": {"molecular_target": "ATP-dependent 6-phosphofructokinase (Trypanosoma brucei brucei) (UniProt O15648)", "sequence (O15648 whole entry, looked up)": "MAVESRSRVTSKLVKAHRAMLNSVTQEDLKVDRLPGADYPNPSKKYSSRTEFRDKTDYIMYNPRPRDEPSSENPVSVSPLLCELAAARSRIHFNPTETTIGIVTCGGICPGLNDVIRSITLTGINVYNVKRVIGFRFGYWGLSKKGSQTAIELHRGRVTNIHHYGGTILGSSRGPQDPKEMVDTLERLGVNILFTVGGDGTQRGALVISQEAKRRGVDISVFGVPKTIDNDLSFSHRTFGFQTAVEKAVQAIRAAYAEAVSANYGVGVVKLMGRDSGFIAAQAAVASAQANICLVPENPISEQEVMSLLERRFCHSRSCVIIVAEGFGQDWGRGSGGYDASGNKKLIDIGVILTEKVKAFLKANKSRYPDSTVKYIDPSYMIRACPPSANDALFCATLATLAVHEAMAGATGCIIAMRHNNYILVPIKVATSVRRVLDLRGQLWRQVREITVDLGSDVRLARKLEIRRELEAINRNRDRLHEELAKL", "assay": "qHTS Assay to Find Inhibitors of T. brucei phosphofructokinase: hit validation (AID 492961);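 also: luminescence reports ADP formed as PFK phosphorylates fructose-6-phosphate with ATP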", "outline": "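Compounds titrated; %activity normalized to 0x and 1x enzyme controls, curve-fitted. Readout: ADP-Glo luminescence after 45 min room-temperature reaction of 1.25 nM PFK, 0.1 mM ATP, 0.5 mM F6P, pH 8.0.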"}, "[6]": {"molecular_target": "Ubiquitin carboxyl-terminal hydrolase 1 (Homo sapiens) (UniProt O94782)", "sequence (O94782 whole entry, looked up)": "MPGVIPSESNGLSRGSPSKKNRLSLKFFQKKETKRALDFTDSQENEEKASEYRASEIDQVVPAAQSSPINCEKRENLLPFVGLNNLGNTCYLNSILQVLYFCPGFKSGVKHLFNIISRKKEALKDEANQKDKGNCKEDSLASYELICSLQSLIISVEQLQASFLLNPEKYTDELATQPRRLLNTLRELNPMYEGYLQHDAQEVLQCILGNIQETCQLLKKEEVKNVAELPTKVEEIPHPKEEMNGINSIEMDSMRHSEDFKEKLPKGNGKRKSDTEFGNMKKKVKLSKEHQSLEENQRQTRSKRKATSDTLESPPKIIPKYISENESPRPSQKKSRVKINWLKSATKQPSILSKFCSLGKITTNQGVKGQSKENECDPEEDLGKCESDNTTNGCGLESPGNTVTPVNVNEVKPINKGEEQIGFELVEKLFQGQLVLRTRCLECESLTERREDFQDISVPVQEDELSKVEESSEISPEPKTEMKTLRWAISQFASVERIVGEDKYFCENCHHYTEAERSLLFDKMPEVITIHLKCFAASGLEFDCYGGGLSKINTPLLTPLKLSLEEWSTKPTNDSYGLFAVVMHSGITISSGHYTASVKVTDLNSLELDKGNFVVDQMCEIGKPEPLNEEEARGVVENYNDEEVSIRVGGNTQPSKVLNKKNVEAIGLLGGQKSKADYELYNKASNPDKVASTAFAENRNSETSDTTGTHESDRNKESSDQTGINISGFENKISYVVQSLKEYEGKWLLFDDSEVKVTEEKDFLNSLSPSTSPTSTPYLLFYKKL", "assay": "Inhibitors of USP1/UAF1: Pilot qHTS (AID 504865);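 also: rhodamine fluorescence freed from ubiquitin-rhodamine substrate followed over time; top concentration of the series differs between compounds; nearly all actives have a fitted effect of over 35% in size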", "outline": "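In 50mM HEPES pH 7.8 containing 0.5mM EDTA, 1mM TCEP, 0.1 mg/ml BSA and 0.01% Tween-20, 1nM USP1/UAF1 is exposed to compound for 15 min, then Ub-Rho (150nM final) is added and fluorescence is read over time.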"}, "[7]": {"molecular_target": "Luciferin 4-monooxygenase (Photinus pyralis) (UniProt P08659)", "sequence (P08659 whole entry, looked up)": "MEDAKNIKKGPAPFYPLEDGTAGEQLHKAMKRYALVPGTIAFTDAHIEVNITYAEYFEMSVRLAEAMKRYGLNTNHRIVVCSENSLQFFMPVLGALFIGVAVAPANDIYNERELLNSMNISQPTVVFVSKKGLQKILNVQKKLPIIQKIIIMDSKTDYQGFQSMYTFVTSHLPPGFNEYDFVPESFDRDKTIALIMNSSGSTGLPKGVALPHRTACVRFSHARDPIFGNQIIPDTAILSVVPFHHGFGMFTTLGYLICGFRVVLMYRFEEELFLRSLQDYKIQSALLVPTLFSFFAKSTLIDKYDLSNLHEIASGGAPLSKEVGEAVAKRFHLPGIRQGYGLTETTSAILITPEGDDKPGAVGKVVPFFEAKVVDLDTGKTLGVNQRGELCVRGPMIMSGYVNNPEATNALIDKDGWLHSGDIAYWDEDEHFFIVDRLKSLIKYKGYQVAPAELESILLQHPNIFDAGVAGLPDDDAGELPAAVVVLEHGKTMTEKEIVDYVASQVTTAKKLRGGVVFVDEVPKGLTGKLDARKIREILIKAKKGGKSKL", "assay": "Biochemical firefly luciferase enzyme assay for NPC (AID 624030); also: nearly all actives have a fitted effect of over 70% in size", "outline": "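Purified P. pyralis luciferase at 10 nM in 50 mM Tris Acetate (final), luminescence read within 5 minutes of enzyme addition to compounds. Activity normalised to PTC124 versus DMSO; concentration-response curves classed by r2, magnitude and activity.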"}, "[8]": {"assay": "S16 Schwann cell viability assay (CellTiter-Glo assay) (AID 624031);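 also: native untransfected S16 rat Schwann cells; cellular ATP luminescence as a viability measure; nearly all actives have a fitted effect of over 70% in size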", "outline": "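Following overnight culture in 10% FBS DMEM, parental S16 rat Schwann cells are dosed for 24 h at 37 °C. Viability is read as CellTiter-Glo luminescence and expressed as % activity relative to DMSO (0%) and no-cell wells.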"}, "[9]": {"assay": "S16 Schwann cell PMP22 intronic element firefly luciferase assay (AID 624032); also: nearly all actives have a fitted effect of over 30% in size", "outline": "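Rat S16 Schwann cells stably carrying firefly luciferase driven by a PMP22 intronic element, in 10% FBS, treated 24 h at 37 C. ONE-Glo luminescence normalized to PTC124 control and DMSO (0%); curves classed by r2, magnitude and activity.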"}, "[10]": {"assay": "S16 Schwann cell PMP22 intronic element beta-lactamase assay (AID 624044; calls by dose curve; also: nearly all actives have a fitted effect of over 15% in size)", "outline": "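Beta-lactamase reporter under a PMP22 intronic regulatory element in stable S16 rat Schwann cells; 24 h compound exposure. 460 nm blue signal normalized between DMSO (0%) and potassium clavulanate, with 535 nm FRET tracking viability; curves classed by r2 and response.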"}, "[11]": {"assay": "qHTS profiling for inhibitors of Plasmodium falciparum proliferation (AID 504749); also: nearly all actives have a fitted effect of over 60% in size", "conditions": "P. falciparum in erythrocytes, SYBR Green DNA, 72 h; at 28.7 µM (top of the series); parasite line B", "outline": "(§1)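 SYBR Green fluorescence (ex 485 nm, em 535 nm) reports parasite DNA after 72 h compound exposure of infected red cells at 0.3% parasitemia, 2.5% hematocrit; signal normalized to 0.29 uM artemisinin and vehicle wells.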"}, "3D7": {"test_system": "3D7", "assay": "qHTS profiling for inhibitors of Plasmodium falciparum proliferation (AID 504749)", "conditions": "P. falciparum in erythrocytes, SYBR Green DNA, 72 h; series mostly up to 12.8 µM", "outline": "as §1"}, "7G8": {"test_system": "7G8", "assay": "qHTS profiling for inhibitors of Plasmodium falciparum proliferation (AID 504749)", "conditions": "P. falciparum in erythrocytes, SYBR Green DNA, 72 h; series mostly up to 12.8 µM", "outline": "as §1"}, "AA1029": {"test_system": "AA1029", "assay": "qHTS profiling for inhibitors of Plasmodium falciparum proliferation (AID 504749)", "conditions": "P. falciparum in erythrocytes, SYBR Green DNA, 72 h; series mostly up to 12.8 µM", "outline": "as §1"}, "AS120": {"test_system": "AS120", "assay": "qHTS profiling for inhibitors of Plasmodium falciparum proliferation (AID 504749)", "conditions": "P. falciparum in erythrocytes, SYBR Green DNA, 72 h; series mostly up to 28.7 µM", "outline": "as §1"}, "ATS189": {"test_system": "ATS189", "assay": "qHTS profiling for inhibitors of Plasmodium falciparum proliferation (AID 504749)", "conditions": "P. falciparum in erythrocytes, SYBR Green DNA, 72 h; series mostly up to 12.8 µM", "outline": "as §1"}, "ATS95": {"test_system": "ATS95", "assay": "qHTS profiling for inhibitors of Plasmodium falciparum proliferation (AID 504749)", "conditions": "P. falciparum in erythrocytes, SYBR Green DNA, 72 h; series mostly up to 12.8 µM", "outline": "as §1"}, "C2A": {"test_system": "C2A", "assay": "qHTS profiling for inhibitors of Plasmodium falciparum proliferation (AID 504749)", "conditions": "P. falciparum in erythrocytes, SYBR Green DNA, 72 h; series mostly up to 12.8 µM", "outline": "as §1"}, "CP185": {"test_system": "CP185", "assay": "qHTS profiling for inhibitors of Plasmodium falciparum proliferation (AID 504749)", "conditions": "P. falciparum in erythrocytes, SYBR Green DNA, 72 h; series mostly up to 12.8 µM", "outline": "as §1"}, "CP191": {"test_system": "CP191", "assay": "qHTS profiling for inhibitors of Plasmodium falciparum proliferation (AID 504749)", "conditions": "P. falciparum in erythrocytes, SYBR Green DNA, 72 h; series mostly up to 12.8 µM", "outline": "as §1"}, "CP194": {"test_system": "CP194", "assay": "qHTS profiling for inhibitors of Plasmodium falciparum proliferation (AID 504749)", "conditions": "P. falciparum in erythrocytes, SYBR Green DNA, 72 h; series mostly up to 12.8 µM", "outline": "as §1"}, "CP201": {"test_system": "CP201", "assay": "qHTS profiling for inhibitors of Plasmodium falciparum proliferation (AID 504749)", "conditions": "P. falciparum in erythrocytes, SYBR Green DNA, 72 h; series mostly up to 12.8 µM", "outline": "as §1"}, "CP203": {"test_system": "CP203", "assay": "qHTS profiling for inhibitors of Plasmodium falciparum proliferation (AID 504749)", "conditions": "P. falciparum in erythrocytes, SYBR Green DNA, 72 h; series mostly up to 12.8 µM", "outline": "as §1"}, "CP211": {"test_system": "CP211", "assay": "qHTS profiling for inhibitors of Plasmodium falciparum proliferation (AID 504749)", "conditions": "P. falciparum in erythrocytes, SYBR Green DNA, 72 h; series mostly up to 12.8 µM", "outline": "as §1"}, "CP215": {"test_system": "CP215", "assay": "qHTS profiling for inhibitors of Plasmodium falciparum proliferation (AID 504749)", "conditions": "P. falciparum in erythrocytes, SYBR Green DNA, 72 h; series mostly up to 28.7 µM", "outline": "as §1"}, "CP217": {"test_system": "CP217", "assay": "qHTS profiling for inhibitors of Plasmodium falciparum proliferation (AID 504749)", "conditions": "P. falciparum in erythrocytes, SYBR Green DNA, 72 h; series mostly up to 12.8 µM", "outline": "as §1"}, "CP237": {"test_system": "CP237", "assay": "qHTS profiling for inhibitors of Plasmodium falciparum proliferation (AID 504749)", "conditions": "P. falciparum in erythrocytes, SYBR Green DNA, 72 h; series mostly up to 12.8 µM", "outline": "as §1"}, "CP238": {"test_system": "CP238", "assay": "qHTS profiling for inhibitors of Plasmodium falciparum proliferation (AID 504749)", "conditions": "P. falciparum in erythrocytes, SYBR Green DNA, 72 h; series mostly up to 12.8 µM", "outline": "as §1"}, "CP247": {"test_system": "CP247", "assay": "qHTS profiling for inhibitors of Plasmodium falciparum proliferation (AID 504749)", "conditions": "P. falciparum in erythrocytes, SYBR Green DNA, 72 h; series mostly up to 12.8 µM", "outline": "as §1"}, "CP250": {"test_system": "CP250", "assay": "qHTS profiling for inhibitors of Plasmodium falciparum proliferation (AID 504749)", "conditions": "P. falciparum in erythrocytes, SYBR Green DNA, 72 h; series mostly up to 12.8 µM", "outline": "as §1"}, "CP252": {"test_system": "CP252", "assay": "qHTS profiling for inhibitors of Plasmodium falciparum proliferation (AID 504749)", "conditions": "P. falciparum in erythrocytes, SYBR Green DNA, 72 h; series mostly up to 12.8 µM", "outline": "as §1"}, "CP256": {"test_system": "CP256", "assay": "qHTS profiling for inhibitors of Plasmodium falciparum proliferation (AID 504749)", "conditions": "P. falciparum in erythrocytes, SYBR Green DNA, 72 h; series mostly up to 12.8 µM", "outline": "as §1"}}, "note": "Where “and” joins values, the source holds several entries; their conditions need not be identical. Equal values may be shown once. Results filed as inconclusive are left out. Where a call stands in place of a potency, no number is given. Calls of active or inactive are those of the source. Unless noted, calls follow the shape of the dose curve; as a rule, active = well fitted curve in the direction sought with a large enough effect; inconclusive = small, poorly fitted or top-dose-only effect, or another doubt; inactive = no such curve, though single readings can be large; an effect the other way counts as inactive or inconclusive.", "data": [{"molecule": "O=c1[nH]cnc2c1ncn2C1OC(CO)C(O)C1O", "note": "(centres undefined)", "values": [{"measurement": "Potency", "setting": "[1]", "result": "inactive"}, {"measurement": "Potency", "setting": "[2]", "result": "inactive"}, {"measurement": "outcome", "setting": "[3]", "result": "inactive"}, {"measurement": "activity change, negative = inhibition", "setting": "[4]; at 57.5 µM (top of the series)", "result": "5.69% (inactive) and -3.39% (inactive) and 2.45% (inactive)"}, {"measurement": "max response", "setting": "[4]; measured here: cell count channel max response", "result": "8.98% and -19.5% and -3.51%"}, {"measurement": "max response", "setting": "[4]; measured here: lipid channel max response", "result": "14% and -19.8% and 0.274%"}, {"measurement": "outcome", "setting": "[5]", "result": "inactive"}, {"measurement": "Potency", "setting": "[6]", "result": "inactive"}, {"measurement": "outcome", "setting": "[7]", "result": "inactive"}, {"measurement": "Potency", "setting": "[8]", "result": "inactive"}, {"measurement": "Potency", "setting": "[9]", "result": "inactive"}, {"measurement": "outcome", "setting": "[10]", "result": "inactive"}, {"measurement": "activity, negative = inhibition", "setting": "[11]", "result": "13.3% (inactive)"}, {"measurement": "Potency", "setting": "3D7", "result": "inactive"}, {"measurement": "Potency", "setting": "7G8", "result": "inactive"}, {"measurement": "Potency", "setting": "AA1029", "result": "inactive"}, {"measurement": "Potency", "setting": "AS120", "result": "inactive"}, {"measurement": "Potency", "setting": "ATS189", "result": "inactive"}, {"measurement": "Potency", "setting": "ATS95", "result": "inactive"}, {"measurement": "Potency", "setting": "C2A", "result": "inactive"}, {"measurement": "Potency", "setting": "CP185", "result": "inactive"}, {"measurement": "Potency", "setting": "CP191", "result": "inactive"}, {"measurement": "Potency", "setting": "CP194", "result": "inactive"}, {"measurement": "Potency", "setting": "CP201", "result": "inactive"}, {"measurement": "Potency", "setting": "CP203", "result": "inactive"}, {"measurement": "Potency", "setting": "CP211", "result": "inactive"}, {"measurement": "Potency", "setting": "CP215", "result": "inactive"}, {"measurement": "Potency", "setting": "CP217", "result": "inactive"}, {"measurement": "Potency", "setting": "CP237", "result": "inactive"}, {"measurement": "Potency", "setting": "CP238", "result": "inactive"}, {"measurement": "Potency", "setting": "CP247", "result": "inactive"}, {"measurement": "Potency", "setting": "CP250", "result": "inactive"}, {"measurement": "Potency", "setting": "CP252", "result": "inactive"}, {"measurement": "Potency", "setting": "CP256", "result": "inactive"}]}]}
